Results on 23 sequences are retold here after the OligoGym collection.
Also: reference of the scale not given here.

The target of the first test is EHD3. The test can be described thus: pooled miR-30 sensor sort-seq; sequence = guide strand. Particulars: shRNA.
TTGACCAGCTCCTTCTTCTTGT had a sensor-assay potency score (higher = more potent) of 0.288.

In the case of TTGATGAGGTCGTTGAGCTTGC, the sensor-assay potency score (higher = more potent) stood at 0.159.

The sequence TTGTCCTTCCCGAACACCGAGG returned a sensor-assay potency score (higher = more potent) of -1.14.

In turn, TAGGAAAGAACAGAGCTCCTGG returned a sensor-assay potency score (higher = more potent) of 0.716.

In the case of TGCAAACTCGTCGTCGTCCAGC, the sensor-assay potency score (higher = more potent) was -1.01.

In turn, AAACTCGTCGTCGTCCAGCATG showed a sensor-assay potency score (higher = more potent) of -1.38.

TTCAGCACCACTCGCATCTTGT returned a sensor-assay potency score (higher = more potent) of -0.387.

Turning to TTGATGACTTCTGAGAACTCAT, the sensor-assay potency score (higher = more potent) is -0.245.

TTCTTCTTGTTGTCCTTCCCGA: the sensor-assay potency score (higher = more potent) was -0.7.

TTTCTTGGGATCCACCACCAGG registered a sensor-assay potency score (higher = more potent) of -1.36.

On to TTTGTGGGCATCGAAGAGCAGA, for which the sensor-assay potency score (higher = more potent) was -1.26.

Another test addresses EHMT2. Described as above. Conditions: shRNA.
On to TTACACTCGAAAATCAGCGGAG, for which the sensor-assay potency score (higher = more potent) was -0.173.

In turn, TTGACGTCCACCTGTCCTGTGC yielded a sensor-assay potency score (higher = more potent) of -0.646.

In turn, TTCATGGTGGACGTCTCGCAGT showed a sensor-assay potency score (higher = more potent) of -1.22.

Consider TTAGTTGTTCAGTTAGAGCTTC, for which the sensor-assay potency score (higher = more potent) was 0.313.

TTGAGTTGAAGCGCAAACCACA yielded a sensor-assay potency score (higher = more potent) of -1.4.

TTCTTCTTGGCCTTGCGCCGGC registered a sensor-assay potency score (higher = more potent) of -0.437.

Sequence ATCCTTGTTGTCTAAGTCGAAG yielded a sensor-assay potency score (higher = more potent) of -1.84.

Turning to TAGAGCTTCAACTTCAGACTTG, the sensor-assay potency score (higher = more potent) amounted to 0.68.

The sequence TAGCATGCGGATCACCTCGATG yielded a sensor-assay potency score (higher = more potent) of -1.39.

In turn, TTGCTCTGCTGGTCGCTCTGGA registered a sensor-assay potency score (higher = more potent) of -0.425.

Consider TGAGTGGACATCATCACTCATG, for which the sensor-assay potency score (higher = more potent) is -1.27.

With TTGAGCTTCAGAAGCATCCTCC, the sensor-assay potency score (higher = more potent) stood at 0.398.
